The test system of one experiment is T1, GRK3.
T1 construct: gene ADRBK2
To be noted: concentration: 1 μM, replicates: in singlicate; n = 1.

The test system of the next experiment is GRK4. The following applies: concentration: 1 μM, replicates: in singlicate; n = 1.
For a further experiment, the system named is GRK7. To be noted: concentration: 1 μM, replicates: in singlicate; n = 1.
The next experiment relates to GSK3A. The following applies: concentration: 1 μM, replicates: in singlicate; n = 1.
For the next experiment, the system named is GSK3B. The following applies: n = 1.
A further experiment deals with T2, HASPIN.
T2 construct: gene GSG2
To be noted: concentration: 1 μM, replicates: in singlicate; n = 1.

A further experiment relates to HCK. The following applies: concentration: 1 μM, replicates: in singlicate; n = 1.
The next experiment concerns HIPK1. To be noted: concentration: 1 μM, replicates: in singlicate; n = 1.
For another experiment, the system named is HIPK2. The following applies: concentration: 1 μM, replicates: in singlicate; n = 1.
The subject of the next experiment is HIPK3. The following applies: concentration: 1 μM, replicates: in singlicate; n = 1.
In the next experiment the test system is HIPK4. The following applies: concentration: 1 μM, replicates: in singlicate; n = 1.
The next experiment concerns HPK1. To be noted: concentration: 1 μM, replicates: in singlicate; n = 1.
The next experiment relates to HUNK. The following applies: concentration: 1 μM, replicates: in singlicate; n = 1.
In the next experiment the test system is ICK. To be noted: concentration: 1 μM, replicates: in singlicate; n = 1.
In a further experiment the test system is IGF1R. To be noted: concentration: 1 μM, replicates: in singlicate; n = 1.
Another experiment concerns T3, IKK-alpha.
T3 construct: gene CHUK
The following applies: concentration: 1 μM, replicates: in singlicate; n = 1.

For the next experiment, the system named is T4, IKK-beta.
T4 construct: gene IKBKB
To be noted: concentration: 1 μM, replicates: in singlicate; n = 1.

Another experiment has as its system T5, IKK-epsilon.
T5 construct: gene IKBKE
The following applies: concentration: 1 μM, replicates: in singlicate; n = 1.

The next experiment has as its system INSRR. The following applies: concentration: 1 μM, replicates: in singlicate; n = 1.
The next experiment deals with INSR. The following applies: concentration: 1 μM, replicates: in singlicate; n = 1.
Setting [1] is: concentration: 1 μM, replicates: in singlicate.

This is an account of results in paper PMC5540273 (PLoS ONE, 2017).

Like-named read-outs stand apart in the source and are kept apart here.
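Note: KINOMEscan kinase panel screen.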

For the molecule `COc1cc2ncnc(Nc3cccc(Br)c3)c2cc1OC.Cl` [GI230329], the “%Inh” value in the experiment on GRK3 is 26%; with GRK4 it was 0%; with GRK7, 0%; in the experiment with GSK3A, 0%; with GSK3B (setting [1]), 0%; with HASPIN, 20%. Besides, the “%Inh” value with HCK is on record as 24%; in the experiment on HIPK1, 0%; in the experiment on HIPK2 it was 0%; in the experiment on HIPK3 it was 0%; in the experiment on HIPK4, 68%; with HPK1 it was 50%. The “%Inh” value in the experiment with HUNK came to 6%; in the experiment on ICK, 3%; with IGF1R it was 0%; in the experiment on IKK-alpha it was 0%; with IKK-beta, 0%; in the experiment with IKK-epsilon, 18%. Further, the “%Inh” value with INSRR and with INSR was 0% throughout.

With `Cc1c(Cn2c(C)c(C)n3c(=O)cc(N4CCOCC4)nc23)cccc1C(F)(F)F` [GSK2328680], the “%Inh” value in the experiment with GRK3 is reported as 0%; in the experiment with GRK4 it was 0%; in the experiment with GRK7, 0%; with GSK3A, 13%; in the experiment on GSK3B (setting [1]) it was 11%; in the experiment on HASPIN it was 0%. The “%Inh” value is recorded as 0% with HCK; 0% in the experiment with HIPK1; 0% in the experiment with HIPK2; 13% in the experiment on HIPK3; 0% in the experiment with HIPK4; 33% in the experiment on HPK1. The “%Inh” value in the experiment with HUNK stood at 0%; in the experiment on ICK, 0%; in the experiment with IGF1R, 0%; in the experiment on IKK-alpha, 7%; in the experiment on IKK-beta it was 0%; in the experiment on IKK-epsilon, 0%. In addition, the “%Inh” value in the experiment on INSRR is reported as 52%; in the experiment with INSR, 0%.

Regarding `c1ccc(-c2ccnc3[nH]ccc23)cc1` [SB-693578], the “%Inh” value with GRK3 worked out at 56%; in the experiment with GRK4, 3%; in the experiment with GRK7, 0%; with GSK3A, 22%; with GSK3B (setting [1]), 13%; in the experiment with HASPIN, 60%. For the same molecule, the “%Inh” value in the experiment with HCK was 0%; in the experiment with HIPK1, 4%; with HIPK2, 0%; in the experiment with HIPK3, 34%; in the experiment on HIPK4 it was 0%; in the experiment on HPK1, 48%. The “%Inh” value came to 2% with HUNK; 13% in the experiment on ICK; 14% in the experiment with IGF1R; 47% in the experiment on IKK-alpha; 64% with IKK-beta; 0% with IKK-epsilon. The “%Inh” value with INSRR is reported as 0%; in the experiment on INSR, 5%.

For `CC(=O)c1c(C)c2cnc(Nc3ccc(N4CCNCC4)cn3)nc2n(C2CCCC2)c1=O`, the “%Inh” value is given as 9% in the experiment on GRK3; 7% in the experiment on GRK4; 8% in the experiment with GRK7; 0% in the experiment with GSK3A; 0% with GSK3B (setting [1]); 0% with HASPIN. Moreover, the “%Inh” value turned out to be 0% with HCK; 20% in the experiment on HIPK1; 0% in the experiment with HIPK2; 0% in the experiment on HIPK3; 8% in the experiment on HIPK4; 0% in the experiment with HPK1. Further, the “%Inh” value in the experiment with HUNK is listed as 0%; in the experiment with ICK, 0%; with IGF1R, 0%; with IKK-alpha it was 0%; in the experiment on IKK-beta, 0%; in the experiment on IKK-epsilon it was 15%. Also, the “%Inh” value with INSRR and in the experiment on INSR was 0% each time.

On to `Cc1cnc(N)c(/C=C/c2cncc(C(=O)NCCc3ccc(Cl)cc3Cl)c2)c1.Cl` [GSK190937], for which the “%Inh” value in the experiment with GRK3 was 6%; in the experiment with GRK4, 0%; in the experiment with GRK7, 0%; in the experiment on GSK3A, 5%; in the experiment on GSK3B (setting [1]), 0%; in the experiment on HASPIN, 29%. Moreover, the “%Inh” value with HCK is listed as 0%; in the experiment with HIPK1, 0%; in the experiment on HIPK2, 0%; in the experiment on HIPK3 it was 26%; in the experiment on HIPK4, 17%; with HPK1 it was 45%. The “%Inh” value in the experiment with HUNK is 10%; in the experiment with ICK, 0%; with IGF1R, 8%; with IKK-alpha, 19%; in the experiment on IKK-beta, 46%; in the experiment with IKK-epsilon, 29%. Moreover, the “%Inh” value with INSRR amounted to 0%; in the experiment on INSR it was 31%.

`COC(=O)c1cccc(NC(=O)NC2CCN(c3ccnc(Nc4ccc(F)cc4)n3)C2)c1` (stereo not shown) [GSK1379725]: the “%Inh” value was 38% in the experiment with GRK3; 0% with GRK4; 0% with GRK7; 0% in the experiment on GSK3A; 0% in the experiment with GSK3B (setting [1]); 0% with HASPIN. For the same molecule, the “%Inh” value with HCK amounted to 0%; with HIPK1 it was 0%; in the experiment with HIPK2, 0%; in the experiment with HIPK3, 0%; in the experiment on HIPK4, 0%; in the experiment on HPK1, 51%. The “%Inh” value turned out to be 0% in the experiment with HUNK; 17% in the experiment on ICK; 0% in the experiment with IGF1R; 0% in the experiment with IKK-alpha; 5% in the experiment on IKK-beta; 0% in the experiment on IKK-epsilon. Further, the “%Inh” value with INSRR and in the experiment with INSR was 0% throughout.

On to `O=C(Nc1n[nH]c2nc(-c3ccco3)c(Br)cc12)C1CCN(Cc2ccccc2)C1.O=C(O)[C@H](O)[C@@H](O)C(=O)O` (stereo not shown) [SB-742034], for which the “%Inh” value with GRK3 worked out at 0%; with GRK4, 11%; in the experiment on GRK7, 42%; in the experiment on GSK3A it was 97.8%; with GSK3B (1 µM) it was 72%; with HASPIN it was 0%. The “%Inh” value in the experiment on HCK is recorded as 7%; in the experiment on HIPK1, 30%; in the experiment with HIPK2, 32%; in the experiment on HIPK3 it was 25%; with HIPK4, 1%; with HPK1, 0%. Further, the “%Inh” value was determined as 33% with HUNK; 22% with ICK; 0% with IGF1R; 0% in the experiment on IKK-alpha; 26% with IKK-beta; 19% in the experiment with IKK-epsilon. Further, the “%Inh” value in the experiment on INSRR is on record as 0%; in the experiment with INSR, 12%.

In the case of `CS(=O)(=O)CCNCc1nc(-c2ccc3ncnc(Nc4ccc5c(cnn5Cc5ccccc5)c4)c3c2)cs1.Cl.Cl` [GW569716], the “%Inh” value in the experiment with GRK3 is given as 41%; with GRK4 it was 0%; in the experiment on GRK7 it was 0%; in the experiment with GSK3A, 0%; in the experiment on GSK3B (setting [1]), 0%; in the experiment on HASPIN, 18%. Also, the “%Inh” value is listed as 0% with HCK; 0% with HIPK1; 0% with HIPK2; 0% in the experiment with HIPK3; 0% in the experiment with HIPK4; 32% in the experiment with HPK1. Moreover, the “%Inh” value in the experiment with HUNK is 28%; with ICK it was 2%; in the experiment with IGF1R it was 19%; in the experiment on IKK-alpha it was 38%; with IKK-beta, 8%; in the experiment with IKK-epsilon, 0%. Also, the “%Inh” value with INSRR and in the experiment with INSR was 0% in each case.

On to `CCn1c(-c2c(N)noc2C)nc2cnccc21` [SB-737856], for which the “%Inh” value in the experiment on GRK3 is recorded as 42%; with GRK4, 6%; in the experiment with GRK7, 0%; in the experiment with GSK3A, 0%; in the experiment with GSK3B (setting [1]), 2%; in the experiment with HASPIN, 0%. For the same molecule, the “%Inh” value turned out to be 0% in the experiment with HCK; 0% in the experiment on HIPK1; 0% in the experiment on HIPK2; 0% in the experiment with HIPK3; 0% in the experiment on HIPK4; 41% with HPK1. In addition, the “%Inh” value in the experiment with HUNK is recorded as 0%; in the experiment with ICK, 4%; with IGF1R it was 0%; in the experiment on IKK-alpha, 7%; in the experiment with IKK-beta, 0%; in the experiment with IKK-epsilon, 0%. Moreover, the “%Inh” value with INSRR and in the experiment on INSR was 0% in each case.

With `O=c1cc(N2CCOCC2)nc2n(Cc3ccccc3F)ccn12` [GSK2297428], the “%Inh” value in the experiment with GRK3 is 0%; in the experiment with GRK4, 0%; in the experiment on GRK7, 0%; in the experiment on GSK3A, 80%; in the experiment with GSK3B (setting [1]), 3%; in the experiment on HASPIN, 35%. The “%Inh” value with HCK was found to be 0%; with HIPK1, 33%; in the experiment on HIPK2, 0%; with HIPK3, 35%; in the experiment with HIPK4 it was 0%; with HPK1, 34%. For the same molecule, the “%Inh” value came out at 0% in the experiment with HUNK; 0% in the experiment on ICK; 7% in the experiment on IGF1R; 0% with IKK-alpha; 0% in the experiment on IKK-beta; 0% in the experiment on IKK-epsilon. Further, the “%Inh” value in the experiment on INSRR and with INSR was 0% in each case.

On to `CNc1nc(-c2ccc3c(N)n[nH]c3c2)cc(N2C[C@@H](C(=O)NC3CCCCC3)OC[C@H]2C)n1` [GSK2375584], for which the “%Inh” value in the experiment on GRK3 is recorded as 37%; in the experiment on GRK4, 4%; in the experiment with GRK7, 0%; with GSK3A, 10%; in the experiment on GSK3B (setting [1]), 14%; with HASPIN, 30%. Also, the “%Inh” value is 0% with HCK; 24% with HIPK1; 0% in the experiment with HIPK2; 2% with HIPK3; 0% in the experiment with HIPK4; 14% with HPK1. In addition, the “%Inh” value in the experiment on HUNK turned out to be 21%; in the experiment on ICK it was 12%; in the experiment with IGF1R it was 8%; with IKK-alpha, 0%; in the experiment on IKK-beta it was 0%; in the experiment on IKK-epsilon it was 30%. The figures for the “%Inh” value in the experiment on INSRR and with INSR were 0% and 6%, respectively.
